Measured values: PubChem BioAssay (NCI)
About 83,000 compounds went through this panel and 20% of them were active in at least one assay; those are over-represented in the sample as a whole.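 Single-concentration screen, 48 h exposure, 96-well plates. Endpoint: percent growth. Below 10 = active.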 A number with no mark means an inactive call. Active and inactive are the calls of the source.

The compounds below were run on HL-60(TB) leukemia (assay: NCI-60 one-dose screen, 48 h (100 = growth as untreated, 0 = no growth, -100 = all killed)). Conditions: 10 µM unless noted.

Compound | growth
Fc1ccc(-c2cc3nc(C(Cl)Cl)nc(-c4ccc(F)cc4)n3n2)cc1 | -1.81% (active)
COc1ccc(/C=N/NC(=O)c2[nH]c3ccc(Br)cc3c2-c2ccccc2)s1 | -44.2% (active)
O=C1Nc2ccccc2Oc2ccc(S(=O)(=O)CC3CO3)cc21 (centres undefined) | 0.252% (active)
CC1OC(O[C@@H]2C(O)C(CO)OC(O[C@H]3COC(O[C@H]4CC[C@]5(C)[C@H]6CC[C@]78OC[C@@]9(CC[C@](C)(C=O)C[C@H]97)[C@H](O)C[C@@]8(C)[C@]6(C)CC[C@H]5C4(C)C)[C@@H](OC4OC(CO)[C@@H](O)[C@@H](O)[C@@H]4O)[C@@H]3O)[C@H]2OC2OC[C@@H](O)[C@@H](O)[C@@H]2O)[C@@H](O)[C@@H](O)[C@H]1O (some centres undefined) | -60.5% (active)
O=[N+]([O-])c1ccc(-c2nnc(SCc3ccc(O)c4ncccc34)o2)cc1 | 13.7%
O=C(N/N=C/c1ccc[nH]1)c1[nH]c2ccc(Br)cc2c1-c1ccccc1 | -39.1% (active)
O=S(=O)(Nc1cc(Cl)c(F)c(Cl)c1)c1ccc(-c2cnc(C3CC3)o2)cc1 | 14.1%
Cc1ccc(-n2cc(/C=N/NC(=O)c3ccncc3)c(-c3ccc(S(C)(=O)=O)cc3)n2)cc1 | 76.4%
COc1cc(/C=N/NC(=O)c2cn(C3CC3)c3c(OC)c(N4CC5CCCNC5C4)c(F)cc3c2=O)ccc1O (centres undefined) | -40.3% (active)
CS(=O)(=O)Nc1cc(-c2ccc3ncc(C#N)c(NCc4ccccc4)c3c2)cnc1Cl | -29.2% (active)
CCNC(=O)Oc1ccc(/C(=C(/C)c2ccccc2)c2ccc(OCCN3CCCC3)cc2)cc1 | 50.7%
O=C(CCCCCCNC(=O)C(O)(O)C(F)(F)F)Nc1ncc(-c2ccccc2)s1 | 11.2%
CS(=O)(=O)c1ccc2c(c1)c1c(n2S(=O)(=O)c2ccc(Cl)cc2)CCCC1 | 4.55% (active)
N#Cc1nc(-c2ccccc2)oc1S(N)(=O)=O | 27.1%
C#CC(=O)N(c1ccc(OC)cc1OC)C(C(=O)NCC(=O)OCC)c1cccs1 (centres undefined) | -51.2% (active)
Cc1ccc(-c2cc3nc(C(Cl)Cl)nc(-c4ccco4)n3n2)cc1 | -11.9% (active)
COc1cc(N=Cc2sc(Nc3nccs3)nc2O)cc(OC)c1OC | 82.8%
NC(N)=Nc1ccc(Oc2cccc(Nc3ccc(Cl)c(C(F)(F)F)c3)c2)cn1 | -68% (active)
Fc1ccc(-c2cc3nc(C(Cl)Cl)nc(-c4ccc(Cl)cc4)n3n2)cc1 | -4.23% (active)
O=C1Nc2ccc(Br)cc2/C1=N\c1nnc(-c2ccc(Cl)cc2)o1 | 11.1%

Compound | growth
COc1cc(C2=NN(C(C)=O)C(c3ccc(N4CCOCC4)cc3)C2)cc(OC)c1OC (centres undefined) | 105%
CCNC(=NCCCN(C)C)N/C(N)=N/c1nc2ccccc2s1 | 90.9%
Nc1nc(=O)n([C@H]2C[C@H](O)[C@@H](CO)O2)cc1C=O | 94.1%
C#Cc1cc(C(=O)Nc2ccc(CNCCN3CCOCC3)c(C(F)(F)F)c2)ccc1C | 86%
O=C1C2=C(C(=O)c3c(O)cccc31)C(c1ccco1)c1sc(=O)[nH]c1S2 (centres undefined) | -17.6% (active)
N/C(=N\OC(=O)CSc1nc2ccccc2s1)c1ccc(Cl)cc1 | 108%
O=C(NNc1nc2cc(F)ccc2n2c(CN3CC4(COC4)C3)ccc12)c1cnccn1 | -30.1% (active)
O=C1Nc2ccc(Cl)cc2/C1=C/c1ccc(OCc2ccc(Br)cc2F)cc1 | 98%
O=C1Nc2cc(Cl)ccc2/C1=C\c1ccc(OCc2ccccc2)cc1 | 113%
COc1ccc(C(=O)c2c(N)c(C#N)cn2-c2ccccc2OC)cc1 | -7.7% (active)
O=C(c1cccc(F)c1)n1ccc2cc(NC(=S)Nc3cccnc3)ccc21 | 85.8%
C=CCn1c(SCC(=O)Nc2ccc(C(=O)/C=C/c3ccc(C)cc3)cc2)nnc1-c1c[nH]c2ccccc12 | 98.4%
N#Cc1c(Nc2ccccc2)nn2c(-c3ccc([N+](=O)[O-])cc3)ccnc12 | 93.9%
O=C1NC(=C(Cl)Cl)/C(=N/S(=O)(=O)N2CCCCC2CC2(C(F)(F)F)N=N2)N1 (centres undefined) | 1.49% (active)
COc1ccc(Cn2cc(C#N)c(N)c2C(C)=O)cc1 | 103%
CCC(CC)N1C(=O)/C(=c2\sc3n(c2=O)C2C(NN=3)N(CC)C(=O)N2CC)c2ccccc21 (centres undefined) | -17.8% (active)
O=C1[C@@H]2Cc3c([nH]c4ccccc34)[C@H](c3ccc(Cl)cc3)N2C(=O)CN1C1CCN(Cc2ccccc2)CC1 | 17.6%
COc1cc(NC2=C(Cl)C(=O)c3nc(C)ccc3C2=O)cc(OC)c1 | -13.4% (active)
Cc1cc2nc3c4cc(C#N)ccc4n(CCN(C)C)c3nc2cc1C | -35.7% (active)
